Laboratory results: paper PMC12136788
Changes are numbered by the printed parent chain. In all, about 24,000 sequences were measured (“enrichment r”: median about 0.99, highest 2% from about 3.7 on). The full list was thinned out, with the highest values kept by preference.

T1: UNK ZnF1-3 (human, UniProt Q9C0B0 31-174)
T1 sequence: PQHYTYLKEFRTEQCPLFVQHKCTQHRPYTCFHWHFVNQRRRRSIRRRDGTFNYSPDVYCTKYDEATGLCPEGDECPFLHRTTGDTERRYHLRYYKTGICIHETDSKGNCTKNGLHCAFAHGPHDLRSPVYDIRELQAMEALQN

B1: chr7:149068622:149068623:-_ENSMUSG00000025139_ENSMUST00000001950|mus_hu|mus_mus_mus_hu_False|8_28 (ssRNA)
RNA: GGGAGUUCUACAGUCCGACGAUCGUGAGGCCUCUGAGUGUGGCUUGUGGUCUGUCCUGGGUUAGAGUUGUUAAUAUCACGGAACAUACCAUCUAGAACGUUCCAGUCUGCCUGACUACCUUCAUUCGCAAGAGGGCAGAAAUCCAACAGAGGAUUGAGCAUCA
B2: chr5:138634757:138634758:+_ENSMUSG00000036968_ENSMUST00000110934|mus_hu|FALSE|FALSE (ssRNA)
RNA: GGGAGUUCUACAGUCCGACGAUCGUAGACCAAGUAUCUAUCCCACCUAAAUUAUCAGCAACUCCAGGCCAUGACCCAGUGUCCCAUUCUCCUUCACGGUUUGCUGGUGUGUAGCCUCCUGGAUACAGGCAAUGUAUAUAGAUCCAACAGAGGAUUGAGCAUCA
B3: chr17:56552419:56552420:-_ENSMUSG00000013236_ENSMUST00000086828|mus_mus|mus_mus_mus_hu_False|88_88 (ssRNA)
RNA: GGGAGUUCUACAGUCCGACGAUCAAAAAAUACACUAUUUAAAAAAAAAAGAAAAAAACGGGAUACAGUUACACUGAGAGUUUUAAAAGAAAGCUGGAUUCUGGUCCCAGCCCAGUGUCCCCAGGCUGCAGAGCGGGGAGGAGCCAACAGAGGAUUGAGCAUCA
B4: chr17:56552419:56552420:-_ENSMUSG00000013236_ENSMUST00000086828|mus_mus|mus_mus_mus_hu_False|58_88 (ssRNA)
RNA: B3 RNA with G77C, G79C, U81A
B5: chr17:56552419:56552420:-_ENSMUSG00000013236_ENSMUST00000086828|mus_mus|mus_mus_mus_hu_False|28_88 (ssRNA)
RNA: B3 RNA with C107U, A108U, C112A, G114A, U115A
B6: chr17:56552419:56552420:-_ENSMUSG00000013236_ENSMUST00000086828|mus_mus|mus_mus_mus_hu_False|8_88 (ssRNA)
RNA: B3 RNA with C128A, A129G, G130U, A131G, G132C, C133G, G135A, G136A
B7: 30734625_30737523_1216_CDS_ENSG00000101337_ENST00000398022|human|control|control (ssRNA)
RNA: GGGAGUUCUACAGUCCGACGAUCCAGGGAGCUGAGGAUCAUGGGGUACUGGGGGGGCCUGAAGACGUCGCCGUGCACCAACUUCCACCCAGACUCCUCCAUGGUGUCUUCAAUGUCAUCCUCCUUGUUGUAGUUGGCAAUGUCCAACAGAGGAUUGAGCAUCA
B8: chr7:149068622:149068623:-_ENSMUSG00000025139_ENSMUST00000001950|mus_hu|mus_mus_mus_hu_False|68_68 (ssRNA)
RNA: GGGAGUUCUACAGUCCGACGAUCGUGAGGCCUCUGAGUGUGGCUUGUGGUCUGUCCUGGGUUAGAGCUGCUGGUAACACGGAACAUACCAUCUAGAACGUUCCAGUCCCGCCUGACACCUUCAUUCCCAAUGGAGAAGAAAUCCAACAGAGGAUUGAGCAUCA
B9: chr1:93299114:93299115:+_ENSG00000122406_ENST00000370321|hu_hu|motif|central (ssRNA)
RNA: GGGAGUUCUACAGUCCGACGAUCUUGUAUCACCAAGCGUUUCCGAGCAUAAUAAUCAGUUUUACCCUCUCGUCGUCUUCGGAAUUUCACUUGGUAUCUCUUAAAGUAGGCCUUAUUCUUAACAACUUUAACAAACCCCAUCCUCAACAGAGGAUUGAGCAUCA
B10: chr3:32335226:32335227:+_ENSMUSG00000027665_ENSMUST00000108243|mus_mus|motif|central (ssRNA)
RNA: GGGAGUUCUACAGUCCGACGAUCGGCCUCUCUGAACAGUUCAUGUUUGAUGGUGACGAGUGUGGCCUCACGGAGGCAUUCGGAAGUCACUAUCAUUCCAUUGGGGAGUAAACAUUCCACUAGGAUUCGUGGGGGCAUCAAGUGCAACAGAGGAUUGAGCAUCA
B11: chr7:54825262:54825263:-_ENSG00000132432_ENST00000352861|hu_hu|hu_hu_hu_mus_False|48_78 (ssRNA)
RNA: GGGAGUUCUACAGUCCGACGAUCCUGCCGGCUGGGCUCCACAAACUGCAUUACCUGCAUGACUGCCGUUGGAUGGCGGAUUGAGAGUGCCAGGGACCGUAGCUCAGGAGAGAACCGAGCCCAACGGAACCGGAAGCUGGCAACCAACAGAGGAUUGAGCAUCA
B12: 93048056_93048176_2666_3pUTR_ENSMUSG00000020964_ENSMUST00000021347|mouse|control|control (ssRNA)
RNA: GGGAGUUCUACAGUCCGACGAUCCACUGAGAGUUGUCAUUCCGUAUGGCACUGAAACAAACAUUCACUGCAGCUCUGCCGAGAGCCGCGCAUCCCUGAAAAGGAAGGCAGCAGGUUCUAAGCAGCUUCUGGGAUUCAACACGCCAACAGAGGAUUGAGCAUCA
B13: chr17:56552419:56552420:-_ENSMUSG00000013236_ENSMUST00000086828|mus_mus|mus_mus_mus_hu_False|48_88 (ssRNA)
RNA: B3 RNA with G88A, G92A, C93U, U94A, G95A
B14: chrX:165757501:165757502:-_ENSMUSG00000031352_ENSMUST00000112115|mus_mus|FALSE|FALSE (ssRNA)
RNA: GGGAGUUCUACAGUCCGACGAUCAGCAGGAGAAGAUGCUGAGGCACCCAUGGCUGGAAUCACAGGGGUCACUCCCAAUCUAAAAUACCCAGCAAAACGGGAGGCAAGGAGCGGCGAAGGGCAGGAAGCCACCAGUGUUGCCUUCAACAGAGGAUUGAGCAUCA
B15: chr17:56552419:56552420:-_ENSMUSG00000013236_ENSMUST00000086828|mus_mus|mus_mus_mus_hu_False|18_88 (ssRNA)
RNA: B3 RNA with U117G, C119A, C120G, C121G, A122C, G123A, C125G, U126G
B16: chr17:56552419:56552420:-_ENSMUSG00000013236_ENSMUST00000086828|mus_mus|mus_mus_mus_hu_False|1_88 (ssRNA)
RNA: B3 RNA with A138C, G139A, C143G
B17: chr17:56552419:56552420:-_ENSMUSG00000013236_ENSMUST00000086828|mus_mus|mus_mus_mus_hu_False|88_98 (ssRNA)
RNA: B3 RNA with U38A, U39A
B18: chr14:92628060:92628061:+_ENSG00000165934_ENST00000298875|hu_hu|motif|central (ssRNA)
RNA: GGGAGUUCUACAGUCCGACGAUCUUGACAUCAUGUCCUUUAUACAAUGGCAUAUUGUUCAUAUAAAAGGUCUCUUAUCCGGUAAAAAUCUUGACAAAGGCAGCCUUCUAAUCCAAUGCGUCCAGUUUCCGUUCUGCGGACUGCCAACAGAGGAUUGAGCAUCA
B19: chr17:32333828:32333829:-_ENSMUSG00000024002_ENSMUST00000121285|mus_mus|FALSE|FALSE (ssRNA)
RNA: GGGAGUUCUACAGUCCGACGAUCUACAGUACAGCCACAGUCACACACUACCCACAGCGCAGUGGGAGCCGCCGCUCACUGAGGAGACGAUCACACCAUUUGGAGAUAAGCAGUGCCACUGUGUCUGAGGAGAAGAGAGUUAAACAACAGAGGAUUGAGCAUCA
B20: chr17:88387627:88387628:+_ENSMUSG00000005370_ENSMUST00000005503|mus_hu|motif|central (ssRNA)
RNA: GGGAGUUCUACAGUCCGACGAUCAAAAUCAUCUCCAAAAAAAGUCUUCGUAAUGCAAGGAUGGCGUGAUCCUUUAAGCUCGGAGAAGGGGGGGGUAUCUUCCGGCAACAGAAUUACUGGGCGACACAUAGGACCAUCACCCCCCAACAGAGGAUUGAGCAUCA
B21: chr8:26941818:26941819:-_ENSMUSG00000031575_ENSMUST00000166078|mus_mus|FALSE|FALSE (ssRNA)
RNA: GGGAGUUCUACAGUCCGACGAUCACUAGCAGACACAGCACUGCUUUGUUUCUGGUUGUCAUAAGCAGGACCAAUAUUACUAAGAUCCUGAUCCAAAAGUCCAAACUUGGGGUAAUCUUCUUCUGGGUCUUUGCUUCCUGGGUCCAACAGAGGAUUGAGCAUCA
B22: chr1:163117127:163117128:-_ENSG00000143248_ENST00000313961|hu_mus|hu_hu_hu_mus_False|58_98 (ssRNA)
RNA: GGGAGUUCUACAGUCCGACGAUCUGCUACAAAGGAUGGAGGAAAUAUCACAGGGCAACUUUUGGAAGCCUGACCAGAUUACUACUUGAUUAGCUCCUUAUAAAAUUCAGAGCGCACAAAGCGGGGCAGAGAAUCCUUCUCCAUCAACAGAGGAUUGAGCAUCA

What follows are binders tested against T1, UNK ZnF1-3 (assay: nsRBNS (natural sequence RNA bind-n-seq); RBNS binding buffer (assumed for nsRBNS): 25 mM Tris pH 7.5, 150 mM KCl, 3 mM MgCl2, 0.01% Triton X-100, 500 ug/ml BSA, 20 U/ml SUPERase-In, 4 C; UNK is unkempt and MSI1 is Musashi-1; names of the RNAs are library labels; protein concentration not given here; high values mean tight binding).
Binder B1 has a binding signal of 0.726 enrichment R.
In the case of B2, the binding signal is reported as 0.757 enrichment R.
Binder B3 has a binding signal of 7.69 enrichment R.
For B4, the binding signal was 12.3 enrichment R.
B5 showed a binding signal of 8.27 enrichment R.
With B6 the binding signal was 6.77 enrichment R.
Work on B7 yielded a binding signal of 0.573 enrichment R.
For B8, the binding signal was 0.824 enrichment R.
B9 was tested, and the binding signal was 0.572 enrichment R.
In the case of B10, the binding signal is reported as 1.05 enrichment R.
With B11 the binding signal was 1.55 enrichment R.
In the case of B12, the binding signal is reported as 0.952 enrichment R.
For B13, the binding signal was 16.3 enrichment R.
Binder B14 has a binding signal of 1.75 enrichment R.
Binder B15 has a binding signal of 9.03 enrichment R.
Binder B16 has a binding signal of 7.19 enrichment R.
B17 gave a binding signal of 16 enrichment R.
With B18 the binding signal was 0.899 enrichment R.
B19 was tested, and the binding signal was 1.36 enrichment R.
B20 showed a binding signal of 1.58 enrichment R.
With B21 the binding signal was 0.761 enrichment R.
In the case of B22, the binding signal is reported as 1.55 enrichment R.
